From PubChem
In the library only some 15% were active in any assay of this set; here they are far more common.
HCV inhibitor – blocks hepatitis C virus | Potency, µM (titrated, usually from 41.8 µM), for inactives: top-dose activity change, negative = inhibition, most hits filed as inhibitors | Huh7.5.1 HCVcc-Cre infection, luciferase reporter, 44 h | hit rate 3.4% among 340,000 | AID 651820; further: potency means the concentration at half of the fitted maximal effect; on the % scale 0 is the no-effect control and ±100 the full control effect
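Reporter virus HCVcc-Cre (~0.5 moi) infects cells exposed to compound; seeding density 1,000 cells/well with 4 h settling beforehand. Luminescence, 15 sec read, taken 44 h post-infection following a 15 min RT substrate incubation.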
Sm TGR block – blocks Schistosoma mansoni thioredoxin glutathione reductase; Q962Y6; purified TGR, DTNB reduction, TNB absorbance 405 nm; Potency, µM (top dose mostly 114 µM), without a hit: at the top dose activity change, negative = inhibition, actives largely listed as inhibitors; hit rate 3% among 360,000; AID 485364; further: potency means the concentration at half of the fitted maximal effect; on the % scale 0 is the no-effect control and ±100 the full control effect; nearly all actives have a fitted effect of over 60% in size
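TGR 20 nM + NADPH 100 uM (dispensed conc.), cpd preinc 15 min RT; start with NADPH (500 uM addition) then DTNB (15 mM addition). Kinetic TNB absorbance, 405 nm filter. Four-parameter Hill fit across titration.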
HCMV antiviral – inhibitors of human cytomegalovirus; activity change, negative = inhibition, % at 57.5 µM; hit rate 4.5% among 410,000; HFF cells, HCMV-luciferase reporter, 72 h; stronger effect = lower value; AID 1259415; in the data active means activity change below about -60%; inconclusive means no clear call, values can overlap the other calls; inactive means above about -39%; further: on the % scale 0 is the no-effect control and ±100 the full control effect
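HFF cells seeded 16 h at 37C, treated with compounds, infected with luciferase-reporter HCMV at MOI 1 PFU/cell; luciferase read at 72 h post infection, normalized to buffer-only and Salinomycin controls.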
Pf growth 48h – P. falciparum growth inhibition at 48 hours (one generation); P. falciparum luciferase growth in erythrocytes, 48 h; Potency, µM (titrated, usually from 28.7 µM), for the others: at the top dose activity change, negative = inhibition, hits mostly inhibitors; hit rate 5.9% among 310,000; AID 504832; further: potency means the concentration at half of the fitted maximal effect; on the % scale 0 is the no-effect control and ±100 the full control effect
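Erythrocytes infected with P. falciparum carrying an integrated firefly luciferase reporter (2% hematocrit, 0.1% parasitemia final) were exposed to compounds in RPMI 1640 with 0.5% Albumax at 37 C, 5% CO2. Growth inhibition was scored as reduced luminescence.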
Pf growth 96h – P. falciparum growth inhibition at 96 hour, primary screen for plastid delayed-death inhibitors. Potency, µM (titrated, usually from 28.7 µM), without a hit: at the top dose activity change, negative = inhibition, most hits filed as inhibitors. P. falciparum luciferase reporter growth, 96 h. hit rate 6.9% among 320,000. AID 504834; further: potency means the concentration at half of the fitted maximal effect; on the % scale 0 is the no-effect control and ±100 the full control effect
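Two-generation exposure (96 h) targets delayed-death phenotype. Reporter parasites carrying integrated firefly luciferase, in red cells at 2% hematocrit and 0.05% parasitemia final, kept at 37 C, 5% CO2; luminescence loss indicates inhibition.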
SARS PLP yeast – blocks SARS-CoV papain-like protease in a yeast assay | S. cerevisiae expressing SARS-CoV PLpro, growth rescue | AID 485353 | hit rate 0.19% among 330,000 | Potency, µM (top dose mostly 32.9 µM), for inactives: at the highest dose activity, positive = growth rescue, most hits filed as activators; calls by dose curve; further: potency means the concentration at half of the fitted maximal effect; 0% is about no effect; nearly all actives have a fitted effect of over 55% in size
Numbers without * were called inactive; ? = inconclusive; · = not tested or not shown; [ ] = remark or other dose. Unless noted, the call rests on the fitted dose curve; in most records, active means well fitted curve in the direction sought with a large enough effect; inconclusive means small, poorly fitted or top-dose-only effect, or another doubt; inactive means no such curve, though single readings can be large; an effect the other way counts as inactive or inconclusive.

SMILES | HCV inhibitor | Sm TGR block | HCMV antiviral | Pf growth 48h | Pf growth 96h | SARS PLP yeast
COC(=O)Cc1ccc(NC(=S)NC2CC2)cc1 | 19.9% | 44.7µM* | 48.1 | 9.3% | 20.2% | -1.7%
Cc1cc(NCc2ccccn2)n2nc(C)c(-c3ccccc3)c2n1 | 1.58µM* | 0.6% | -83.2* | 1.65µM* | 2.08µM* | -3.4%
COc1ccc(/C=C(/C(=O)c2cccs2)N2C=CC=CC2=C(C#N)C#N)cc1 | ? | 0.282µM* | -60.1* | 68.2% | 56.7% | -22.5%
O=C(Nc1ccc(C(=O)O)cc1)/C(=C\c1ccc([N+](=O)[O-])cc1)NC(=O)c1ccco1 | · | · | 14.5 | · | · | ·
O=C1CCCN1CCCNc1ncnc2c1[nH]c1ccc(Cl)cc12 | ? | -12.5% | -13.9 | ? | ? | -3.8%
Cc1nc2ccccc2c2c(N)c3ccccc3n12 | -29.5% | 7.1% | -62.6* | ? | 8.28µM* | -0.1%
CCC1(c2ccc(Cl)cc2)NC(=O)N(Cc2ccc(C(=O)OC)cc2)C1=O (stereo unspecified) | 10µM* | -1.5% | ? | ? | ? | 0.1%
COc1cccc(/C=C2\SC(=S)N(CCCC(=O)Nc3cc(C)on3)C2=O)c1 | 6.3% | -11.0% | 47.5 | -6.4% | 80.8% | -2.8%
CC(=O)c1cccc(NC(=O)CSc2nnc(C(C)N(C)C)n2Cc2ccccc2)c1 (stereo unspecified) | -9.6% | 25.1µM* | 5.2 | ? | ? | -4.1%
Cc1ccc(CCC(=O)NCc2ccccc2)o1 | 3.9% | 35.5µM* | 2.8 | 0.0% | ? | -2.9%
COc1ccc(S(=O)(=O)N/N=C\c2ccc3c(c2)OCO3)c(OC)c1 | 3.55µM* | -1.1% | 18.0 | ? | ? | -3.4%
O=C(CN(Cc1cccs1)C(=O)CNC(=O)c1ccco1)NC1CCCCC1 | -0.3% | 0.0% | -14.1 | 9.1% | ? | -6.5%
Cc1cc(C)c(NC(=O)COC(=O)Cn2nc(-c3ccccc3)oc2=O)c(C)c1 | 11.1% | · | 101.1 | · | · | -3.3%
COCCOC(=O)C1=C(C)N(Cc2ccccc2)C(=O)NC1c1cccc(OC)c1OC (stereo unspecified) | 8.3% | -7.3% | -22.1 | ? | 1.04µM* | 2.5%
Nc1ccc(N2CCN(C(=O)c3cccs3)CC2)cc1 | 15.0% | -10.0% | -33.0 | ? | ? | 8.6%
O=C(NC12CC3CC(CC(C3)C1)C2)c1ccc(N2CCNCC2)c([N+](=O)[O-])c1 | ? | 3.9% | 2.9 | 5.22µM* | ? | 0.0%
CN(c1ccc(C(=O)Nc2ccc(S(=O)(=O)N3CCCC3)cc2)cc1)S(C)(=O)=O | 5.01µM* | -1.5% | -98.5* | -15.3% | ? | -0.1%
O=C(Nc1ccc(CN2CCOCC2)cc1)c1ccc(-c2cccc([N+](=O)[O-])c2)o1 | 31.6µM* | -15.0% | ? | ? | 2.62µM* | 2.3%
COC(=O)Cc1ccc(NC(=S)NCCO)cc1 | 23.7% | 0.2% | 24.1 | 13.3% | 0.3% | 1.7%
Cc1cc(C)cc(NC(=O)CCNS(=O)(=O)c2ccc3c(c2)oc(=O)n3C)c1 | 7.4% | 1.7% | -6.5 | ? | ? | 8.4%
Cc1ccc(-c2cnn(-c3cccc(C(F)(F)F)c3)c2N)cc1 | 11.2µM* | 5.3% | -34.4 | 29.8% | 183.7% | -17.3%
CCC(=O)C1=C(c2cccc([N+](=O)[O-])c2)N(C(=O)CC)n2c(nnc2-c2ccccc2)S1 | · | -2.0% | -35.4 | · | · | ·
CN(CC(=O)Nc1ccc(Cl)cc1)C(=O)CCc1nc2sc3c(c2c(=O)[nH]1)CCCC3 | 10.7%[8.37 µM] | -5.5% | -7.6 | 3.2% | ? | -0.7%
N#CC1=C(S)N(c2ccccc2)C(c2ccc(-c3ccc(Cl)c(Cl)c3)o2)NC1=O (stereo unspecified) | 14.0% | 14.1µM* | -32.6 | 1.1% | -4.5% | -5.7%
CCOC(=O)c1csc(NC(=O)c2ccc(OC)c(OC)c2)n1 | ? | -24.0% | 38.8 | 67.1% | · | -10.7%
SMILES | HCV inhibitor | Sm TGR block | HCMV antiviral | Pf growth 48h | Pf growth 96h | SARS PLP yeast
Cc1cc(Nc2cccc(C(=O)O)c2)n2ncnc2n1 | 29.4% | -2.5% | 32.5 | 23.4% | -10.2% | 1.7%
Cc1c(CCOC(=O)CC23CC4CC(CC(C4)C2)C3)sc[n+]1CC(=O)c1ccccc1 | 11.2µM* | 0.0% | 48.0 | 13.1µM* | 52.1% | 0.0%
O=C(c1ccc(Cl)cc1)C(CN1CCCCC1)c1ccccc1 (stereo unspecified) | 15.8µM* | 6.31µM* | -101.0* | -4.2%[0.00184 µM] | 0.0% | -5.8%
COc1ccc(C2=NOC(c3nnc(-c4ccccc4)o3)C2)cc1 (stereo unspecified) | 7.3% | · | 19.7 | · | · | ·
O=C(Nc1ccc(N2CCCCC2)cc1)c1ccc([N+](=O)[O-])o1 | ? | -27.5% | -96.0* | -23.3% | ? | -5.0%
CCCCCCn1c(N2CCN(c3ccccc3)CC2)nc2c1c(=O)n(C)c(=O)n2C | ? | 6.8% | -27.5 | 6.57µM* | · | 0.2%
COC(=O)[C@@]1(Cc2ccc(OC)cc2)[C@H]2c3cc(C(=O)N4CCCC4)n(Cc4ccccc4)c3C[C@H]2CN1C(=O)c1ccccc1 | · | · | -23.2 | · | · | ·
CC(=O)Nc1ccc(NC(=O)c2cc(-c3ccc(C)c(C)c3O)n[nH]2)cc1 | -22.1% | -12.7% | -6.3 | 11.7µM* | 2.33µM* | 1.1%
CCC(=O)N1CCc2cc(S(=O)(=O)NCCC(=O)Nc3cccc(SC)c3)ccc21 | · | -2.9% | -25.5 | · | · | ·
Cc1ccc(-c2csc3ncnc(SCC(=O)c4ccc5c(c4)OCCO5)c23)cc1 | ? | 27.3% | ? | -4.9% | 6.4% | 6.4%
CCOC(=O)c1cc(NC(=O)c2ccc(OC)cc2)c(=O)n2c1oc1ccc(Cl)cc12 | · | 0.0% | -10.7 | · | · | ·
O=C(Nc1cccc2ccccc12)N1CC=C(c2ccccc2)CC1 | 2.3% | -0.5% | 9.6 | · | 0.104µM* | 3.1%
COc1ccccc1CN(C(=O)Cc1cccs1)C(C(=O)NC1CCCC1)c1ccncc1 (stereo unspecified) | 3.9% | 11.5% | -15.6 | ? | 16.5% | 3.8%
O=C(Nc1ccccc1)Nc1nnc(CSCc2ccccc2Cl)s1 | 25.6% | 0.3% | ? | 2.4% | ? | 9.7%
Cc1oc(-c2cc(F)cc(F)c2)nc1CN1CCN(C(=O)c2ccco2)CC1 | ? | -5.2% | 10.0 | 4.6% | ? | -1.4%
CC(=O)Nc1ccccc1-c1nc2ccc(C(=O)N3CCN(c4cccc(C)c4)C(C)C3)cc2[nH]c1=O (stereo unspecified) | ? | 7.3% | -0.2 | · | 6.57µM* | 5.4%
COc1ccc(S(=O)(=O)NCc2ccc3c(c2)CCN3C(=O)c2ccc(C)cc2)cc1Cl | · | 0.0% | -26.0 | · | · | ·
Cc1ccccc1-n1c(O)c(/C=N/NC(=O)c2ccccc2O)c(=O)[nH]c1=S | 9.6% | -20.7% | -11.9 | 8.6% | 22.9% | 10.9%
OC(c1cc(C(F)(F)F)nc2c(Cl)cc(Cl)cc12)C1CCCCN1 (stereo unspecified) | ? | -2.7% | 1.9 | 0.0131µM* | 0.0033µM* | -1.8%
CC(=O)N/N=C(\C)c1cccc(C(F)(F)F)c1 | 11.7% | 10.6% | -23.4 | ? | 1.9% | 0.1%
